# About 4,200 (1.3%) of roughly 330,000 compounds were called active. Not shown: some 6% with an inconclusive outcome. This is one part of a sample in which actives are shown more often than they occur. A number with no mark means an inactive call. Calls follow the shape of the dose curve; as a rule, active = well fitted activation curve with a large enough effect; inconclusive = small, poorly fitted or top-dose-only effect; inactive = no such curve, though single readings can be large or run the other way.
# Assay: qHTS screen for small molecules that induce genotoxicity in human embryonic kidney (HEK293T) cells expressing luciferase-tagged ELG1; also: nearly all actives have a fitted effect of over 60% in size; as to activity change, positive = activation: % of control where 0% means no effect
# Conditions: HEK293T ELG1-luciferase reporter, luminescence, 16 h; series mostly up to 46 µM; activity change, positive = activation: at the top concentration
# How it was run: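 DMSO vehicle served as control against compound-treated ELG1-luciferase HEK293T cells; exposure lasted 16 hr at 37 °C and 5% CO2, followed by ONE-Glo luminescence detection after 30 min.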
# Potency is read from the fitted curve at half-maximal effect.
Structure (SMILES),"activity change, positive = activation [%]",Potency
N/C(=N\OC(=O)Cc1ccc([N+](=O)[O-])cc1)c1ccccn1,12,
O=C(Nc1ccn(Cc2ccccc2F)n1)c1ccc(COc2ccc(Cl)cc2Cl)o1,-6.31,
N#CNC1=NCN(CCc2ccccc2)CN1,-0.27,
OC(c1nnc(-c2ccccc2)o1)c1cccs1 (centres undefined),-5.58,
COc1ccccc1CNC(=O)COC(=O)c1cccs1,-1.05,
C=CCC[C@@H](Cc1ccc(F)cc1)C(=O)O[C@H](CNC(=O)[C@H](CC=C)CC(=O)N(CCO)Cc1ccccc1)c1ccccc1,-10.3,
O=C(CN1C(=O)NC2(CCCCCC2)C1=O)Nc1ccc([N+](=O)[O-])cc1,-6.89,
O=C(COC(=O)c1ccc(F)cc1)NCC1COc2ccccc2O1 (centres undefined),-2.33,
CCN([C@H](CO)C(C)C)S(=O)(=O)c1ccccc1Br,2.85,
CN(CC(=O)NCCc1ccc(S(N)(=O)=O)cc1)CC(=O)Nc1ccc(F)c(F)c1F,-0.661,
CSCCC1NC(=O)N(CC(=O)Nc2cccc(S(=O)(=O)N3CCCCCC3)c2)C1=O (centres undefined),-6.21,
COc1cc(SC)ccc1C(=O)Nc1nc(C)cs1,,0.058 µM (active)
O=C(CSc1nc2ccccc2c(=O)n1Cc1ccc(F)cc1)NCC1CCCO1 (centres undefined),0.695,
Cc1ccc(-n2c(SCC(=O)N3CCC(C(=O)O)CC3)nc3ccccc3c2=O)cc1C,,14.6 µM (active)
C=CC1=C(C(=O)O)N2C(=O)[C@@H](NC(=O)/C(=N\OCC(=O)O)c3csc(N)n3)[C@H]2SC1,0.264,
CC(C)(C)OC(=O)C[C@@H]1C/C=C\C[C@@H](CC(=O)NCCO)C(=O)N[C@H](Cc2c[nH]c3ccccc23)COC1=O,0.381,
Cc1nc2ccc(NC(=O)c3cccc(S(=O)(=O)N4CCOCC4)c3)cc2s1,-6.82,
Cc1ccc(C)c(NC(=O)COC(=O)c2nn(C)c(=O)c3ccccc23)c1,-0.628,
Cc1cc(=O)n2[nH]c(-c3sccc3-n3c(C)ccc3C)cc2n1,-4.68,
Cc1ccc(SCC(=O)c2cc(C)c(OC(=S)N(C)C)c(C)c2)cc1,,7.31 µM (active)
CN=C(Nc1cccc(S(=O)(=O)N2CCOCC2)c1)c1ccccc1,0.167,
CC(=O)Nc1ccccc1NC(=O)c1cc(C)cc(C)c1,0.5,
O=C(Nc1ccccc1N1CCOCC1)c1csc2c1CCCC2,0.737,
Cc1ccnc(NC(=O)c2ccco2)n1,4.05,
COc1ccccc1N(CC(=O)Nc1ccc(C)cc1Cl)S(=O)(=O)c1cccs1,-2.65,

Structure (SMILES),"activity change, positive = activation [%]",Potency
COc1ccc(C)cc1Nc1nc(C)nc2c1oc1ccccc12,0.558,
Cc1cccc2c1N(CCOc1ccccc1)C(=O)C2=O,5.53,
COc1ccc(S(=O)(=O)N2CCCCCC2)cc1NC(=O)Cc1ccc(OC)c(OC)c1,-1.59,
COc1c(Cl)cc(C(=O)Nc2ccc(Cl)cn2)cc1Cl,20.8,
CCC(=O)Nc1ccc2nn(-c3ccc(F)cc3)nc2c1,,1.46 µM (active)
C=CC[C@@H](CC(=O)N[C@@H](CO)Cc1ccccc1)C(=O)N[C@H](COC(=O)[C@H](CC=C)CC(=O)OC(C)(C)C)Cc1ccccc1,10.3,
O=C(NC1CCCC1)c1cc(-c2ccccc2)on1,,9.2 µM (active)
Cc1noc(C)c1C(=O)OC(C)C(=O)Nc1ccc2c(c1)OCO2 (centres undefined),-1.04,
CC(C)N(C(=O)[C@H]1C[C@H](CC(=O)NC(C)(C)C)C(=O)N2CCc3c([nH]c4ccc(Cl)cc34)[C@]12C)C(C)C,-3.2,
Cc1ccc(O)c(NC(=O)c2cc(-c3ccco3)on2)c1,,20.6 µM (active)
CC[C@]1(C(=O)OC)[C@H]2C(=O)N(Cc3ccccc3)C(=O)[C@H]2[C@H]2CN=C(SCc3ccc(Cl)cc3)N21,-5.96,
CC(C)(C)OC(=O)CNC(=O)c1[nH]cnc1C(=O)N[C@@H](CCCCN)C(=O)OC(C)(C)C,-1.61,
CCn1c(SCC(=O)Nc2ccc3c(c2)OCCO3)nnc1-c1ccncc1,1.65,
O=C(Nc1cc(C(F)(F)F)ccc1Cl)c1cc(C2CC2)on1,-1.5,
Cc1cnc(C(=O)OCC(=O)N2CCc3ccccc32)cn1,1.68,
Cc1ccc(-c2nnc(SC(C)C#N)n2N)cc1 (centres undefined),13.4,
Brc1ccccc1/C=N/Nc1nc2ccccc2o1,,11.6 µM (active)
Cc1cc(C)cc(NC(=O)N2CCCCCCC2)c1,0.91,
COc1ccc(OC)c(-c2csc(-c3cccs3)n2)c1,3.44,
O=C(Nc1ccc(NC(=O)c2cccs2)cc1)c1ccc2ccccc2c1,7.6,
COc1ccc2c(c1OC)C(=O)c1ccccc1C2=O,,5.17 µM (active)
CC(=O)Nc1ccc(NC(=O)COC(=O)C2CCC(C(C)(C)C)CC2)cc1 (centres undefined),-0.905,
CCN(CC)C(=O)[C@H]1C[C@H](CC(=O)NCC23CC4CC(CC(C4)C2)C3)C(=O)N2CCc3c([nH]c4cc(CCC(=O)N(C)C)ccc34)[C@]12C,-0.656,
Cc1occc1C(=O)Nc1cccc(S(=O)(=O)N2CCOCC2)c1,1.05,
COCCN(CCOC)S(=O)(=O)NC[C@H]1O[C@@H](n2cnc3c(N)ncnc32)[C@H](O)[C@@H]1O,-3.03,

Structure (SMILES),"activity change, positive = activation [%]",Potency
Cc1c(C(=O)Nc2ccccc2)sc2nc3n(c(=O)c12)CCCCC3,10.3,
O=C(c1cnn(-c2ccc(Cl)cc2)c1)c1ccccc1O,,7.3 µM (active)
Cc1ccc(C(=O)Nc2nnc(-c3cccs3)s2)cc1C,,8.2 µM (active)
COC(=O)CCC(=O)N1CCCC(CO)(Cc2ccccc2)C1 (centres undefined),,20.6 µM (active)
Cc1ccc(OCCCC(=O)Nc2ccc3c(c2)OCCO3)cc1,3.35,
Cc1ccc(C(=O)NCC(=O)NC2CC2)cc1,3.52,
O=C(COC(=O)c1cccc(Br)c1)Nc1cccc2c1C(=O)c1ccccc1C2=O,,13 µM (active)
O=C(NN=Cc1ccc(N2CCOCC2)cc1)c1cc2ccccc2cc1O,-2.13,
COc1cc(OC)cc(C(=O)NNC(=O)Cc2cccs2)c1,-0.795,
COc1ccc(C(=O)Nc2cc(S(=O)(=O)N3CCCC3)ccc2Cl)cc1,-0.914,
COCCNC(=O)COc1ccccc1C,3.83,
CNc1nc(Nc2ccc(C)c(Cl)c2)nc(N)c1[N+](=O)[O-],,10.3 µM (active)
O=C(COC(=O)c1ccco1)Nc1ccc(Cl)cn1,0.922,
CC(C)c1ccc(C(=O)NCCCc2ccccc2)cc1,,18.4 µM (active)
O=C1CCC/C=C/C[C@@H](CC(=O)N(CCO)Cc2ccccc2)C(=O)NC[C@H](c2ccccc2)O1,3.07,
C[C@H](NS(=O)(=O)c1ccc(Cl)cc1)C(=O)OCC(=O)N1CCOCC1,-0.494,
COc1ccc(C(=O)NCc2nnc(SCCOc3ccccc3)n2C)cc1,-7.93,
COc1ccc2oc(=O)c(C(=O)N3CCCC3)cc2c1,-0.134,
Nc1ncnc2c1ncn2[C@@H]1O[C@H](CNCc2cccn2-c2nccs2)[C@@H](O)[C@H]1O,4.38,
CN(c1ccccc1)S(=O)(=O)c1ccc(C(=O)N2CCN(c3ccccc3Cl)CC2)cc1,-2.82,
COc1ccc(COC(=O)c2n[nH]c3ccccc23)cc1F,,14.6 µM (active)
Cn1c(=NC(=O)c2cnccn2)sc2ccccc21,,8.2 µM (active)
Cc1cc(=O)oc2cc(OCCC[n+]3ccccc3)ccc12,2.93,
Cc1cc(C)nc(Nc2ncn[nH]2)n1,-0.83,
COc1cccc(-c2ccc3c(c2)S(=O)(=O)c2cccc(C(=O)O)c2C3=O)c1OC,2.09,

Structure (SMILES),"activity change, positive = activation [%]",Potency
Cc1ccc(S(=O)(=O)N2C[C@@H]3CCCC[C@@H]3[C@@H](C)[C@H]2c2cn(Cc3ccccc3)c3ccc(F)cc23)cc1,-5.58,
Cc1cc(C(=O)NCCc2ccc(Cl)cc2)n(-c2ccccc2)n1,-0.508,
O=C(CCNC(=O)c1ccc(Br)cc1)NCCCc1ccccc1,2.41,
CC(OC(=O)c1ccc(Cl)cc1O)C(=O)NCCC1=CCCCC1 (centres undefined),-1.69,
Oc1ccc(N=Cc2sc3ccccc3c2Cl)cc1,-1.68,
COc1ccc(OCC(=O)NNC(=O)C2CCC2)cc1,0.166,
c1coc(CNc2ncnc3ccccc23)c1,-10.6,
O=C(CNC(=O)c1ccc(F)cc1)c1ccccc1,,8.2 µM (active)
Cn1nnnc1SCC(=O)Nc1nc2ccccc2s1,14.9,
CCC(=O)c1ccc(OCC(=O)OCC(=O)N2CCc3ccccc3C2)cc1,4.03,
CCn1c(SCC(=O)NCC2CCCO2)nc2ccccc21 (centres undefined),0.58,
CCCCNc1c(-c2cccc(Sc3ccc(OC)cc3)c2)nc2ccccn12,-5.54,
O=C(NOCc1ccccc1)c1cccc([N+](=O)[O-])c1,12.2,
CSc1ccc(C#N)cc1NC(=O)c1cccc(Cl)c1,-0.357,
CC(=O)c1sc(N)nc1C,4.58,
CCN1C(=O)c2cccc3c(S(=O)(=O)Nc4ccccc4O)ccc1c23,,23.1 µM (active)
Cc1cccc(NC(=O)Nc2cccc(Oc3c(F)c(F)c(F)c(F)c3F)c2)c1,0.228,
O=C(COc1ccccc1F)NNC(=O)c1cc(Br)ccc1Cl,-1.83,
O=C(c1cnn2ccccc12)N1CCc2ccccc21,,4.11 µM (active)
O=C(C[C@H]1C[C@H](C(=O)N2CCOCC2)[C@@]2(CCC3CCCC3)c3[nH]c4ccc(Cl)cc4c3CCN2C1=O)NCc1ccco1,-5.84,
Cc1cccc(NC(=O)Nc2ccc(OCc3ccccc3)cc2)n1,4.5,
Cc1ccc(C)c(C(C)NC(=O)C2CCCO2)c1 (centres undefined),-2.35,
O=C1CCC/C=C\C[C@@H](CC(=O)N(CCO)Cc2ccccc2)C(=O)NCCO1,3.48,
Cc1ccc(-c2csc(NC(=O)Cn3[nH]c(=O)c4ccccc4c3=O)n2)cc1,8.72,
